Experimental data published in the supplement of paper PMC12282887.
± gives the standard deviation of the averaged measurements.

Assays:
Experiment in all cases: promoter activity interaction Z-score (Lux/OD deviation from empty-vector control); higher = stronger promoter induction by the compound
[1] = system: E. coli BW25113 acrABp lux reporter
Outline: (§1)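 E. coli BW25113 (wild type or marA, soxS or rob deletion) carrying low-copy luxCDABE promoter reporters grew in 40 µl LB Lennox in 384-well plates at 37°C. Each compound was tested at four 1:2 dilutions in biological duplicates. OD600 and luminescence were read every 30 min for 12 h. Areas were taken over 0–8 h (wild type) or 1–9 h (mutants), and wells below 10% of median growth area were removed. The score is the Z-transformed residual of growth-normalised luminescence fitted against the empty-vector control.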

[2] = system: E. coli BW25113 micFp lux reporter
Outline: as §1

[3] = system: E. coli BW25113 ompFp lux reporter
Outline: as §1

[4] = system: E. coli BW25113 robp lux reporter
Outline: as §1

[5] = system: E. coli BW25113 soxSp lux reporter
Outline: as §1

[6] = system: E. coli BW25113 tolCp lux reporter
Outline: as §1

[7] = 19 µg/ml, genetic background: wild type
[8] = 19 µg/ml, genetic background: ΔmarA
[9] = 19 µg/ml, genetic background: Δrob
[10] = 19 µg/ml, genetic background: ΔsoxS
[11] = 38 µg/ml, genetic background: wild type
[12] = 38 µg/ml, genetic background: ΔmarA
[13] = 38 µg/ml, genetic background: Δrob
[14] = 38 µg/ml, genetic background: ΔsoxS
[15] = 76.1 µg/ml, genetic background: wild type
[16] = 76.1 µg/ml, genetic background: ΔmarA
[17] = 76.1 µg/ml, genetic background: Δrob
[18] = 76.1 µg/ml, genetic background: ΔsoxS
[19] = 152.1 µg/ml, genetic background: wild type
[20] = 152.1 µg/ml, genetic background: ΔmarA
[21] = 152.1 µg/ml, genetic background: Δrob
[22] = 152.1 µg/ml, genetic background: ΔsoxS

COc1cc(C=O)ccc1O [Vanillin]
promoter activity interaction Z-score [1, 7]: -0.0924 ± 0.22 | promoter activity interaction Z-score [1, 8]: -1.01 ± 0.36 | promoter activity interaction Z-score [1, 9]: -0.237 ± 0.036 | promoter activity interaction Z-score [1, 10]: -0.38 ± 0.04 | promoter activity interaction Z-score [1, 11]: -0.3 ± 0.17 | promoter activity interaction Z-score [1, 12]: 0.134 ± 0.85 | promoter activity interaction Z-score [1, 13]: -0.312 ± 0.14 | promoter activity interaction Z-score [1, 14]: -0.79 ± 0.35 | promoter activity interaction Z-score [1, 15]: -0.108 ± 0.02 | promoter activity interaction Z-score [1, 16]: -0.501 ± 0.51 | promoter activity interaction Z-score [1, 17]: -0.406 ± 0.017 | promoter activity interaction Z-score [1, 18]: -0.409 ± 0.11 | promoter activity interaction Z-score [1, 19]: 0.0819 ± 0.4 | promoter activity interaction Z-score [1, 20]: -0.204 ± 0.85 | promoter activity interaction Z-score [1, 21]: -0.28 ± 0.056 | promoter activity interaction Z-score [1, 22]: -0.339 ± 0.24 | promoter activity interaction Z-score [2, 7]: 0.414 ± 0.3 | promoter activity interaction Z-score [2, 8]: 0.0708 ± 0.21 | promoter activity interaction Z-score [2, 9]: 0.348 ± 0.34 | promoter activity interaction Z-score [2, 10]: 0.261 ± 0.29 | promoter activity interaction Z-score [2, 11]: 0.827 ± 0.47 | promoter activity interaction Z-score [2, 12]: 0.117 ± 0.12 | promoter activity interaction Z-score [2, 13]: 0.608 ± 0.26 | promoter activity interaction Z-score [2, 14]: 0.255 ± 0.57 | promoter activity interaction Z-score [2, 15]: 1.55 ± 0.57 | promoter activity interaction Z-score [2, 16]: 0.0617 ± 0.059 | promoter activity interaction Z-score [2, 17]: 0.54 ± 0.19 | promoter activity interaction Z-score [2, 18]: 0.822 ± 0.14 | promoter activity interaction Z-score [2, 19]: 1.67 ± 0.3 | promoter activity interaction Z-score [2, 20]: 0.484 ± 0.14 | promoter activity interaction Z-score [2, 21]: 1.27 ± 0.44 | promoter activity interaction Z-score [2, 22]: 1.36 ± 0.11 | promoter activity interaction Z-score [3, 7]: -0.994 ± 0.24 | promoter activity interaction Z-score [3, 8]: -1.33 ± 0.62 | promoter activity interaction Z-score [3, 9]: -1.05 ± 0.28 | promoter activity interaction Z-score [3, 10]: -0.69 ± 0.026 | promoter activity interaction Z-score [3, 11]: -0.89 ± 0.22 | promoter activity interaction Z-score [3, 12]: -1.03 ± 0.49 | promoter activity interaction Z-score [3, 13]: -0.857 ± 0.061 | promoter activity interaction Z-score [3, 14]: -0.75 ± 0.044 | promoter activity interaction Z-score [3, 15]: -0.551 ± 0.35 | promoter activity interaction Z-score [3, 16]: -1.2 ± 0.46 | promoter activity interaction Z-score [3, 17]: -0.873 ± 0.084 | promoter activity interaction Z-score [3, 18]: -0.372 ± 0.057 | promoter activity interaction Z-score [3, 19]: -0.504 ± 0.27 | promoter activity interaction Z-score [3, 20]: -0.917 ± 0.56 | promoter activity interaction Z-score [3, 21]: -0.507 ± 0.057 | promoter activity interaction Z-score [3, 22]: 0.0107 ± 0.52 | promoter activity interaction Z-score [4, 7]: -0.0267 ± 0.12 | promoter activity interaction Z-score [4, 8]: -0.748 ± 0.21 | promoter activity interaction Z-score [4, 9]: -0.428 ± 0.024 | promoter activity interaction Z-score [4, 10]: -0.184 ± 0.93 | promoter activity interaction Z-score [4, 11]: -0.354 ± 0.066 | promoter activity interaction Z-score [4, 12]: 0.11 ± 0.23 | promoter activity interaction Z-score [4, 13]: -0.287 ± 0.54 | promoter activity interaction Z-score [4, 14]: -0.138 ± 0.42 | promoter activity interaction Z-score [4, 15]: -0.265 ± 0.18 | promoter activity interaction Z-score [4, 16]: -0.307 ± 0.11 | promoter activity interaction Z-score [4, 17]: -0.399 ± 0.16 | promoter activity interaction Z-score [4, 18]: -0.0986 ± 0.36 | promoter activity interaction Z-score [4, 19]: 0.841 ± 1.6 | promoter activity interaction Z-score [4, 20]: 0.111 ± 0.07 | promoter activity interaction Z-score [4, 21]: -0.463 ± 0.3 | promoter activity interaction Z-score [4, 22]: 0.223 ± 0.32 | promoter activity interaction Z-score [5, 7]: -0.29 ± 0.1 | promoter activity interaction Z-score [5, 8]: -0.185 ± 0.056 | promoter activity interaction Z-score [5, 9]: 0.0115 ± 0.23 | promoter activity interaction Z-score [5, 10]: -0.409 ± 0.11 | promoter activity interaction Z-score [5, 11]: -0.279 ± 0.037 | promoter activity interaction Z-score [5, 12]: -0.201 ± 0.018 | promoter activity interaction Z-score [5, 13]: 0.0294 ± 0.17 | promoter activity interaction Z-score [5, 14]: -0.314 ± 0.082 | promoter activity interaction Z-score [5, 15]: -0.117 ± 0.062 | promoter activity interaction Z-score [5, 16]: -0.32 ± 0.06 | promoter activity interaction Z-score [5, 17]: -0.186 ± 0.072 | promoter activity interaction Z-score [5, 18]: -0.321 ± 0.11 | promoter activity interaction Z-score [5, 19]: -0.196 ± 0.03 | promoter activity interaction Z-score [5, 20]: -0.205 ± 0.12 | promoter activity interaction Z-score [5, 21]: -0.225 ± 0.11 | promoter activity interaction Z-score [5, 22]: -0.367 ± 0.18 | promoter activity interaction Z-score [6, 7]: 0.0479 ± 0.73 | promoter activity interaction Z-score [6, 8]: -0.119 ± 0.31 | promoter activity interaction Z-score [6, 9]: 0.58 ± 0.34 | promoter activity interaction Z-score [6, 10]: 0.597 ± 0.78 | promoter activity interaction Z-score [6, 11]: 0.657 ± 0.53 | promoter activity interaction Z-score [6, 12]: 0.25 ± 0.54 | promoter activity interaction Z-score [6, 13]: 0.749 ± 0.62 | promoter activity interaction Z-score [6, 14]: -0.627 ± 0.44 | promoter activity interaction Z-score [6, 15]: 0.993 ± 0.047 | promoter activity interaction Z-score [6, 16]: -0.352 ± 0.71 | promoter activity interaction Z-score [6, 17]: -0.533 ± 0.45 | promoter activity interaction Z-score [6, 18]: 0.305 ± 0.97 | promoter activity interaction Z-score [6, 19]: -0.199 ± 0.18 | promoter activity interaction Z-score [6, 20]: -0.469 ± 1 | promoter activity interaction Z-score [6, 21]: 0.503 ± 0.78 | promoter activity interaction Z-score [6, 22]: 1.07 ± 1.8
